The source of these data is PubChem BioAssay (NCI).

Molecules are shown by their SMILES. The panel holds about 83,000 compounds, 20% with a hit somewhere; the sample as a whole holds those more often.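 Testing used 96-well plates and a 48-hour single-concentration exposure. Example: -40 means 40% of the starting cells died.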 A number with no mark means an inactive call. The source made the active and inactive calls. The calls were made as follows: active = growth percent below 10; inactive = the rest.

What all share (experiment): NCI-60 one-dose screen, 48 h (100 = growth as untreated, 0 = no growth, -100 = all killed)
Details in all cases: 10 µM unless noted

The subject of experiment [1] is NCI-H23 lung.
In experiment [2] the test system is NCI-H226 lung.
The subject of experiment [3] is NCI-H322M lung.
Experiment [4] concerns HOP-62 NSCLC.
Experiment [5] concerns NCI-H460 lung.
In experiment [6] the test system is HOP-92 NSCLC.
Experiment [7] has as its system NCI-H522 lung.
The test system of experiment [8] is A549/ATCC NSCLC.
For experiment [9], the system named is 786-0 renal.
Experiment [10] deals with COLO 205 colon.
The test system of experiment [11] is DU-145 prostate.
The subject of experiment [12] is K-562 leukemia.
In experiment [13] the test system is MALME-3M melanoma.
Experiment [14] relates to MDA-MB-231 breast.
The test system of experiment [15] is RXF 393 renal.
The test system of experiment [16] is SF-268 CNS.
Experiment [17] concerns SF-295 CNS.
The test system of experiment [18] is SF-539 CNS.
For experiment [19], the system named is UACC-257 melanoma.
Experiment [20] deals with M14 melanoma.

As for `NC(=O)c1c(NC(=S)Nc2ccc(OC(F)(F)F)cc2)sc2c1CCC1(C2)OCCO1`, the growth is 94.7% in [1]; 92.9% in [2]; 89.2% in experiment [3]; 99.9% in experiment [4]; 99.1% in [5]; 96.3% in experiment [6]. Also, the growth in experiment [7] is 83%; in experiment [8], 97.3%; in experiment [9], 98.5%; in experiment [10], 108%; in [11], 112%; in [12] it was 94.6%. Moreover, the growth in experiment [13] was 109%; in experiment [14], 98.9%; in [15], 116%; in experiment [16] it was 103%; in experiment [17], 93.4%; in experiment [18] it was 99%. The growth in experiment [19] is 97.1%; in experiment [20], 97.2%.
Consider `O=Nc1c(-c2cccc([N+](=O)[O-])c2)nc2ncccn12`, for which the growth in experiment [1] is 83.4%; in experiment [2], 102%; in experiment [3], 120%; in experiment [4] it was 100%; in [5], 101%; in experiment [6], 87.4%. Moreover, the growth was 67.1% in experiment [7]; 97.7% in experiment [8]; 93.9% in [9]; 65.1% in experiment [10]; 73.5% in experiment [11]; 10.5% in experiment [12]. The growth in experiment [13] is 85.2%; in [14], 111%; in experiment [15], -3.85% (active); in experiment [16] it was 92.2%; in experiment [17], 107%; in [18] it was 91%. The figures for the growth in [19] and in [20] were 79.3% and 76.9%, respectively.
Take `N/C(=N\C(N)=N\c1nc2ccccc2s1)c1cccc(Br)c1`: the growth is 77% in [1]; 71.6% in [2]; 81% in [3]; -0.459% (active) in experiment [4]; 76.4% in [5]; 96.7% in [6]. The growth is 80% in [7]; -40.6% (active) in experiment [8]; 98.4% in experiment [9]; 115% in [10]; 99.1% in [11]; 73.6% in experiment [12]. Further, the growth is 101% in experiment [13]; 73.4% in experiment [14]; 95.5% in [15]; 101% in [16]; 76% in experiment [17]; 98.6% in [18]. The growth in [19] is 103%; in [20] it was 82%.
Take `CSc1nc2c(c(=O)[nH]1)C(c1ccc(C)cc1)C=C(C(=O)O)N2` (stereo not given): the growth in experiment [1] is 98.9%; in experiment [2], 104%; in experiment [3] it was 101%; in experiment [4] it was 107%; in experiment [5], 106%; in [6], 122%. Besides, the growth in [7] is 108%; in experiment [8] it was 106%; in experiment [9], 104%; in experiment [10] it was 126%; in experiment [11] it was 123%; in experiment [12] it was 110%. Besides, the growth in [13] is 98.8%; in experiment [14] it was 136%; in experiment [15] it was 112%; in experiment [16], 115%; in [17], 89.5%; in experiment [18], 106%. In addition, the growth in experiment [19] is 110%; in [20], 99.8%.
For `CC(C)CC1NC(C)(C)CO1` (stereo not given), the growth in experiment [1] is 105%; in [2], 107%; in [3] it was 121%; in experiment [4], 95.9%; in experiment [5], 107%; in experiment [6], 98%. Besides, the growth in [7] was 89.8%; in experiment [8], 103%; in experiment [9] it was 109%; in experiment [10], 108%; in experiment [11], 117%; in [12], 125%. The growth in experiment [13] is 124%; in experiment [14] it was 106%; in experiment [15], 109%; in experiment [16], 102%; in experiment [17], 131%; in [18], 126%. For the same compound, the growth was 112% in experiment [19] and 110% in [20].
In the case of `N#Cc1c(-c2ccccc2)cc(-c2ccccc2)n(CC(=O)NO)c1=O`, the growth is 53.1% in experiment [1]; 38.9% in experiment [2]; 81.2% in experiment [3]; 71.2% in [4]; 83% in experiment [5]; 32% in experiment [6]. The growth in experiment [7] was -70.9% (active); in [8] it was 54.4%; in experiment [9], 63.7%; in experiment [10], 58.6%; in experiment [11], 61%; in experiment [12], 6.26% (active). Moreover, the growth in experiment [13] was 66%; in experiment [14] it was 42.8%; in [15], 27.9%; in [16] it was 52.5%; in experiment [17] it was 63.5%; in experiment [18], 63.9%. The growth in [19] was 67.5%; in experiment [20], 64.8%.
